Bioassay records as filed in PubChem BioAssay.
Most compounds without a hit are left out; they make up all but 12% or so of the library.
Cav32 inh: inhibitors of human Cav3.2 T-type calcium channel; O95180; Cav3.2-expressing cells, Fluo-4 calcium fluorescence FDSS; stronger effect = lower value; B-score at 10 µM; 100,000 compounds, 4% hits; AID 449739;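 active = single-dose well whose peak fluorescence ratio is a statistical outlier from its plate by either plate-standardised score or position-corrected B-score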
PLAP activator: human PLAP activation; purified PLAP enzyme, luminescent substrate read-out; stronger effect = higher value; activation fold at 20 µM; 96,000 compounds, 1.2% hits; AID 696; in the data active = activation fold above about 2
D1 mod: D1 dopamine receptor (human) allosteric modulation | HEK293 D1, CRE-luciferase, dopamine EC30 potentiation; actives deviate in either direction | B-score at 10 µM | 58,000 compounds, 5.9% hits;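 active = luminescence count or its row- and column-corrected plate score outside the 99.7% band of the plate's sample wells, on either side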
DAT uptake mod: changed human dopamine transporter uptake under cocaine IC80; 110,000 compounds, 1.3% hits; LLC-PK1 hDAT cells, [14C]-dopamine uptake with cocaine IC80; actives deviate in either direction; B-score at 10 µM; Q01959;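 active = Z score or B-score, a plate-position-corrected score, falls beyond the plate's 99.7% confidence bounds, in either direction; inactive = both scores lie inside the 99.7% bounds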;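 also: scored against the spread of the other compound wells on the same plate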
Target sequence (Q01959 whole entry, looked up): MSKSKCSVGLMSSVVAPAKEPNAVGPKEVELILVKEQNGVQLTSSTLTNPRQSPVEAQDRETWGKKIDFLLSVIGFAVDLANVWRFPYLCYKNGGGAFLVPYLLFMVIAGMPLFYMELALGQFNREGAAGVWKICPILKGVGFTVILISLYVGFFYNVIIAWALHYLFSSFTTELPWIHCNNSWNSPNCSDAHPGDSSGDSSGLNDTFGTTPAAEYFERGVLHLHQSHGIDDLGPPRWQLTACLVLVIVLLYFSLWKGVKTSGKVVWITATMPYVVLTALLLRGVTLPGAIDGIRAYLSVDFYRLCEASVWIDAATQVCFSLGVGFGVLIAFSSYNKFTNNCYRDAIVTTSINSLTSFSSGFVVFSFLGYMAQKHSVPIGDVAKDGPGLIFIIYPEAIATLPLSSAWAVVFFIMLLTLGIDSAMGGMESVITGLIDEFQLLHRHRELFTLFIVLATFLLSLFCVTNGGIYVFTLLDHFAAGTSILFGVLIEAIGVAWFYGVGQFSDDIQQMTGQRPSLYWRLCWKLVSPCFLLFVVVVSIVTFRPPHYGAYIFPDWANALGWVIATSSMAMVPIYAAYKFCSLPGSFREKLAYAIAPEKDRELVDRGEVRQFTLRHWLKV
PostGolgi yeast: growth inhibition of a yeast mutant, post-Golgi transport screen; post-Golgi transport phenotypic cell assay; inhibition, % at 10 µM; 98,000 compounds, 0.9% hits;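 also: yeast cells grown in 1536-well plates; yeast grown about 18 h at 30C before absorbance read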
PostGolgi ctrl: yeast control strain growth, post-Golgi counter-screen; 98,000 compounds, 5% hits; inhibition, % at 10 µM; AID 738; efflux-deficient yeast background strain, growth absorbance A615, 16 h
* = called active by the depositor; x = not tested or not shown. Rule as the data show it, unless noted: active = inhibition above about 30%; inactive = the rest.

SMILES	Cav32 inh	PLAP activator	D1 mod	DAT uptake mod	PostGolgi yeast	PostGolgi ctrl
O=c1c2ccccc2oc2cc(C#CC3(O)CCCCC3)ccc12	0.18	x	x	2.2*	x	x
CCOC(=O)C1=C(C)NC(=O)C(C(N)=O)C1c1ccccc1 (stereo not drawn)	-0.0067	0.9	0.62	0.73	2	33*
CC(C)c1ccccc1NC(=S)NN(Cc1ccccc1)c1ccccc1	-6.9*	1	x	0.23	-6	2
CCOc1cccc(NC(=O)C2CC(=O)NC(=Nc3ccccc3)S2)c1 (stereo not drawn)	-4.9*	1.1	4.1	0.17	-2	-1
O=c1c(Cc2ccccc2)c(O)nc2n1CCCS2	-0.5	0.9	x	0.89	3	-1
COc1cc(SC#N)ccc1N=Cc1c(C)[nH]n(-c2ccc(Cl)cc2)c1=O	-0.62	1.2	x	-0.71	10	32*
CC(=O)NCC1=C(NC(C)=O)C2CC1C(C)(C)C2C (stereo not drawn)	x	1.1	-0.0073	x	6	6
Cc1cc(NC(=O)C(C)Oc2ccc(Cl)cc2Cl)n(-c2ccccc2)n1 (stereo not drawn)	-3.5*	1.6	x	-0.52	-4	23
Cc1ccc(N2C(=O)CC(n3nc(C)cc3C)C2=O)cc1 (stereo not drawn)	0.11	1	x	0.071	-10	7
Cc1nc2ccccc2c(=O)n1NC(=O)COc1ccccc1	-0.4	1.1	-2.9*	-0.44	x	x
N=c1c2c(-c3ccccc3)c(-c3ccccc3)n(Cc3ccccc3)c2ncn1CCCn1ccnc1	-0.45	x	x	1.7	95*	77*
Cc1cc(NC(=O)CCC(=O)N(Cc2ccco2)C(C(=O)NC2CCCCC2)c2ccccc2)no1 (stereo not drawn)	-4.4*	x	x	-0.48	x	x
O=C(CN1CCC(C(=O)c2ccc(F)cc2)CC1)Nc1ccc(F)cc1	-5.4*	x	x	0.036	x	x
CCn1c(=O)n(CC)c2cc(S(=O)(=O)Nc3cc(C)cc(C)c3C#N)ccc21	1	1.6	x	0.34	7	2
Oc1cccc(O)c1O	0.86	x	x	0.15	x	x
Cc1cc(C)cc(NC(=S)NCc2cccn2C)c1	0.58	0.8	x	0.33	-15	9
FC(F)(F)C(Oc1nc(NC2CCCCC2)nc(N2CCOCC2)n1)C(F)(F)F	-4.9*	1.1	0.58	-1.3	-7	22
O=C(O)CCCC(=O)Nc1ccccc1C(=O)N1CCCC1	-0.11	1	0.038	0.069	7	6
CC(C)OC(=O)c1c(NS(=O)(=O)c2ccccc2)sc2c1CCCC2	-8*	x	x	-0.32	x	x
Cc1csc(/C(=N\O)c2csc(C)n2)n1	1.7	1.1	-1.2	0.077	2	-13
O=C(O)c1cccc(COc2ccccc2Cl)c1	0.75	1.1	-5.3*	1.1	-11	11
Cc1cc(NC(=O)CSc2nnc(-c3ccoc3C)o2)no1	-0.18	0.8	1.3	2.6*	8	10
Cc1noc(C)c1CSc1nc2ccccc2n1CCc1ccccc1	-4.1*	1.4	2	0.38	8	21
CC(=O)N1[C@H](C)C=C[C@]1(Cc1ccccc1)C(=O)O	0.59	x	x	-0.11	x	x
Cc1ccc(C(=O)Nc2ccc(Br)c(C(F)(F)F)c2)cc1	-1.8	1	x	-0.91	36*	27
SMILES	Cav32 inh	PLAP activator	D1 mod	DAT uptake mod	PostGolgi yeast	PostGolgi ctrl
Cc1ccc(-c2nnc(CSc3nc(C)nc4sc(C)c(C)c34)o2)cc1	-0.82	1	-0.6	-0.49	x	x
Cc1cc(-c2ccco2)n(CC(=O)NCc2ccccc2)n1	0.45	1	x	-1.4	4	6
Cc1ccc(S(=O)(=O)N(CC(=O)NCCSCc2ccco2)c2cc(C)ccc2C)cc1	-6.7*	x	x	-0.23	x	x
CC(=O)NC1=NN(C(C)=O)C(c2sccc2C)S1 (stereo not drawn)	-0.37	1.3	x	-0.83	-4	-6
COc1cccc(-n2c(SCC(=O)N3CCCC3)nc3c([nH]c4ccccc43)c2=O)c1	x	x	0.54	x	x	x
COCCNC(=O)C1CC(c2cccc(OC)c2)=NO1 (stereo not drawn)	-0.47	1	0.24	-0.28	8	37*
Nc1ncnc2nc(Sc3ccc(Cl)cc3)[nH]c12	0.58	1	1.2	0.042	-2	2
COc1cccc(NS(=O)(=O)c2ccc3[nH]cc(C(=O)NCCC(C)C)c(=O)c3c2)c1	-0.85	1	1.9	2.9	9	41*
CCOC(=O)c1cnc2c(C#N)c(C)nn2c1-c1ccccc1	-0.2	1	3.4	0.69	3	32*
Cc1cccc(C)c1OC1(c2ccccc2)OC(=O)c2ccccc21 (stereo not drawn)	-6.6*	1	x	0.23	-14	15
Cc1cc(=O)n2nc(-c3ccc(C(F)(F)F)cc3)sc2n1	0.4	1	x	-0.47	13	28
COc1ccc(C)cc1NC(=O)c1cnc2scc(C)n2c1=O	1	0.7	-0.6	-0.87	0	3
O=C1c2ccccc2C(=O)c2c1oc(C(F)(F)F)c2C(=O)c1ccccc1	x	1	x	-0.87	104*	56*
N#Cc1cccc(NC(=O)c2nc(-c3ccccc3)n(-c3ccccc3)n2)c1	-0.29	1.6	1.9	0.69	3	21
COc1ccc(S(=O)(=O)Cc2ccc(C(=O)N3CCN(c4cccc(C)c4)C(C)C3)o2)cc1 (stereo not drawn)	-2	1.4	-1.7	0.77	-8	47*
CC1(c2ccc3noc(-c4ccccc4)c3c2)OCCO1	-0.42	0.9	3	-0.52	3	6
CCCN1CNC(=S)N(c2cc(C)ccc2C)C1	0.39	x	x	0.15	x	x
N#C/C(=C\c1ccc(N2CCCC2)c([N+](=O)[O-])c1)c1nc2ccccc2[nH]1	-1.2	0.9	x	0.45	1	7
COCCN1CCn2c(nc3cc(NC(=O)c4ccc(OC)cc4)ccc32)C1	1.3	1.5	-0.26	0.94	4	15
Cc1csc(NC(=O)CSc2nnc(-c3ccccn3)n2-c2ccc(C)c(C)c2)n1	-2	1.5	1.2	2.7*	4	1
CCOC(=O)C(NC(C)=O)(Nc1ccc(F)cc1)C(F)(F)F (stereo not drawn)	0.051	1	0.18	-0.26	1	-2
CC(c1ccco1)N(C(=O)COc1ccc(Cl)cc1Cl)c1ccccn1 (stereo not drawn)	-2.7	0.9	-7.3*	-0.44	17	18
CN1CCN(S(=O)(=O)c2ccc(NC(=O)C(C)(C)C)cc2)CC1	-5.7*	1.2	x	-0.27	-8	16
O=C(O)C1CCCN1C(=O)Oc1ccccc1 (stereo not drawn)	0.32	1.1	-2.6*	-0.24	2	7
O=C(Nc1ccccc1Cl)c1ccccc1Oc1ccc(C(F)(F)F)cc1[N+](=O)[O-]	x	1.3	x	0.42	-1	54*
O=C(NCC(=O)N(Cc1ccco1)C(C(=O)NC1CCCC1)c1ccncc1)c1cccs1 (stereo not drawn)	0.074	x	x	-0.21	x	x
CCCn1c(SCC(=O)Nc2ccccc2-c2ccccc2)nnc1-c1ccoc1C	-5.9*	1.8	-0.5	0.26	1	14
